# Values joined by “and” are separate entries in the source; they are usually repeats but may differ in a detail not shown here. Identical values can stand only once. For some assays here: Potency and affinity values are given separately. Active and inactive are the calls of the source.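 The calls were made as follows, unless noted: active = compounds whose cell count with miR-34 switched on is under 0.7 times the count with it off; inactive = the rest.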
# Columns and labels:
# [1] = blockers of polyQ-driven CASP3 activation – cell-based (AID 1583); details: polyglutamine-induced caspase-3 activation, cell assay; stronger effect = higher value;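 tested at 10 µM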
# [2] = yeast 75Q aggregation reduction – 75Q-TubU reporter (AID 1593); details: Yeast 75Q polyglutamine aggregation reporter
# [3] = restoration of touch response, mutant HTT neurons – whole organism, C. elegans mechanosensory neurons, N-terminal huntingtin (AID 1599); details: C. elegans polyQ-huntingtin mechanosensory neurons, stronger effect = higher value
# [4] = blockers of cytochrome c efflux from mitochondria – biochemical, purified mitochondria (AID 1603); details: stronger effect = lower value;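 also: mouse liver mitochondria challenged with calcium chloride; signal normalized to the plate average as 100%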
# [5] = polyglutamine aggregate formation blockers (AID 1604); details: polyglutamine-induced protein aggregation inhibition assay; stronger effect = higher value; tested at 2.5 µM
# [6] = glutamate transport activators, MN-1 cells, MN-1 cell line (AID 1612); details: MN-1 motor neuron cells, stronger effect = higher value;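 also: tested at 1 µM final; 0% = mean of DMSO vehicle wells on each plate; positive means more glutamate uptake than control and negative means less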
# [7] = GFP-Q80 aggregate reduction, neuronal-like cells, cell-based, NGF-treated PC12, GFPQ80 (AID 1614); details: PC12 NGF-treated GFP-polyQ80 inclusion reduction;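 also: lower means fewer inclusions and 0 means no inclusions at all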
# [8] = 75Q-TubH aggregate inhibition, S. cerevisiae, yeast (AID 1616); details: S. cerevisiae 75Q-TubH polyglutamine aggregation suppression; stronger effect = higher value
# [9] = biological target: 6-phosphogluconate dehydrogenase, decarboxylating (Homo sapiens) (UniProt P52209); assay: inhibition of human phosphogluconate dehydrogenase – biochemical, recombinant enzyme, NADPH absorbance, primary screen (AID 1159550;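 active = at least 20% inhibition of 6-phosphogluconate dehydrogenase activity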); details: recombinant 6PGD, NADPH absorbance 341 nm; at 10 µM; stronger effect = higher value
# [10] = EMT-state selective cytotoxicity in co-culture – imaging, PC-3E GFP, TEM4-18 mCherry, primary screen (AID 1345086;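 active = compounds killing one labelled cell type while sparing the other, by normalised counts and ratio limits, not self-fluorescent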;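 as to all read-outs here: cells exposed to compound for 72 h before imaging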;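 as to red/green cell ratio (normalised): normalised mesenchymal count divided by normalised epithelial count so high means epithelial killing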); details: PC-3E GFP / TEM4-18 mCherry co-culture, imaging cell counts, at 1 µM; for red/green cell ratio (normalised): actives lie on both sides, counts scaled to control wells, 1 = unselective
# [11] = viability loss with induced miR-34 in A549 – imaging, A549 dox-inducible miR-34, nuclei and caspase counts, primary screen (AID 1347080); details: A549 miR-34 inducible, Hoechst nuclei count, 48 h
# [12] = blockers of cellular phospholipid synthesis – cell-based, LOPAC library, screen 4, primary screen (AID 1347384; call rule not given here); details: animal cells, phospholipid biosynthesis inhibition screen; at 10 µM
# [13] = biological target: Mitogen-activated protein kinase 7 (Homo sapiens) (UniProt Q13164); assay: Gal4-ERK5 driven luciferase induction – cell-based, HTS, primary screen (AID 1508626;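 active = luciferase signal above three times the same-plate solvent-only control wells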;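 also: luciferase driven by Gal4-ERK5 fusion binding five Gal4 sites before minimal TATA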); details: HeLa Gal4-ERK5 transactivation, 18 h, at 5 µM, stronger effect = higher value
# [14] = galactose survival enhancers in mitochondrial complex I cybrids – cell-based, galactose medium, ATP luminescence, primary screen (AID 1645843;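 active = z-score of at least 1.8 in each of two replicates, scored against plate mean and spread of sample wells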;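 also: positive z means more ATP and so rescue of galactose-driven cybrid death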); details: complex I mutant cybrid cells, 72 h, stronger effect = higher value
# [15] = P. berghei load reduction in hepatocytes – cell-based, HepG2, luciferase luminescence, HepG2 viability, primary screen (AID 624349; in the data active = parasite load remaining mostly below about 12%, no sharp cut-off; inactive = mostly above about 10%;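 also: 100% = mean of DMSO negative control wells on the same plate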); details: P. berghei liver stage in HepG2, luciferase luminescence, concentration not given here; parasite load remaining: stronger effect = lower value; viability: measured here: HepG2 viability without parasites
# [16] = MELAS cybrid and Rieske KO viability enhancers – cell-based, MELAS cybrids, Rieske KO mouse fibroblasts, CellTiter-Glo, primary screen (AID 1508586;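 active = mean z-score across replicates of 1.96 or higher in either the MELAS or the Rieske mutant cell line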;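 also: z relative to plate mean and SD of compound and empty wells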); details: low glucose
# [17] = compounds altering circadian rhythm period length – cell-based, LOPAC library, luminescence reporter (AID 2774; call rule not given here;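 also: values are relative to mean of DMSO wells on each plate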); details: circadian reporter cells, at 7 µM, actives lie on both sides
# [18] = tested on: Hepatitis C virus NS3 helicase; assay: blockers of NS3h binding to ssDNA – biochemical, fluorescence polarization, LOPAC1280 library, primary screen (AID 687035; in the data active = inhibition above about 37%); details: Purified HCV NS3 helicase, Cy5-dT15 ssDNA binding fluorescence polarization; stronger effect = higher value; concentration not given here
# [19] = compounds altering Cy5-DNA-NS3h complex signal – biochemical, LOPAC1280, artefact control for HCV NS3 helicase inhibitor project (AID 687037; call rule not given here); details: Cy5-DNA-NS3h complex fluorescence interference counterscreen
# [20] = measured here: epithelial PC-3E GFP cell survival
# [21] = measured here: mesenchymal TEM4-18 mCherry cell survival
# [22] = stronger effect = lower value, cell number ratio, induced over uninduced
# [23] = measured here: relative caspase fold change +Dox/-Dox
# [24] = measured here: total cells with miR-34 induction, stronger effect = lower value
# [25] = measured here: total cells without miR-34 induction
# Chain of 6-phosphogluconate dehydrogenase, decarboxylating (Homo sapiens) (P52209 whole entry, looked up): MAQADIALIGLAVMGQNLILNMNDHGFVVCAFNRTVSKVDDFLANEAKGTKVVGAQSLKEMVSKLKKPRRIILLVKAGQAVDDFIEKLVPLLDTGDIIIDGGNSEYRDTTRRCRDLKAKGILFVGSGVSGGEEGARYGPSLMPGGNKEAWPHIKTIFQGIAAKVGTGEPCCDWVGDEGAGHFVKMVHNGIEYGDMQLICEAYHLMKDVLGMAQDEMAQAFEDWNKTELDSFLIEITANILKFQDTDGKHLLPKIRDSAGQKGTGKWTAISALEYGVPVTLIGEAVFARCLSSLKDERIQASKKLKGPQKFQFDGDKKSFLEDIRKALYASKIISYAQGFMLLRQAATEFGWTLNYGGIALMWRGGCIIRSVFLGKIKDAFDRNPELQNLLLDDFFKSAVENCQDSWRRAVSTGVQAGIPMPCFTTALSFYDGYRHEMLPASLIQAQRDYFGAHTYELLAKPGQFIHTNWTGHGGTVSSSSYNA
# Chain of Mitogen-activated protein kinase 7 (Homo sapiens) (Q13164 whole entry, looked up, the tested form may be a part): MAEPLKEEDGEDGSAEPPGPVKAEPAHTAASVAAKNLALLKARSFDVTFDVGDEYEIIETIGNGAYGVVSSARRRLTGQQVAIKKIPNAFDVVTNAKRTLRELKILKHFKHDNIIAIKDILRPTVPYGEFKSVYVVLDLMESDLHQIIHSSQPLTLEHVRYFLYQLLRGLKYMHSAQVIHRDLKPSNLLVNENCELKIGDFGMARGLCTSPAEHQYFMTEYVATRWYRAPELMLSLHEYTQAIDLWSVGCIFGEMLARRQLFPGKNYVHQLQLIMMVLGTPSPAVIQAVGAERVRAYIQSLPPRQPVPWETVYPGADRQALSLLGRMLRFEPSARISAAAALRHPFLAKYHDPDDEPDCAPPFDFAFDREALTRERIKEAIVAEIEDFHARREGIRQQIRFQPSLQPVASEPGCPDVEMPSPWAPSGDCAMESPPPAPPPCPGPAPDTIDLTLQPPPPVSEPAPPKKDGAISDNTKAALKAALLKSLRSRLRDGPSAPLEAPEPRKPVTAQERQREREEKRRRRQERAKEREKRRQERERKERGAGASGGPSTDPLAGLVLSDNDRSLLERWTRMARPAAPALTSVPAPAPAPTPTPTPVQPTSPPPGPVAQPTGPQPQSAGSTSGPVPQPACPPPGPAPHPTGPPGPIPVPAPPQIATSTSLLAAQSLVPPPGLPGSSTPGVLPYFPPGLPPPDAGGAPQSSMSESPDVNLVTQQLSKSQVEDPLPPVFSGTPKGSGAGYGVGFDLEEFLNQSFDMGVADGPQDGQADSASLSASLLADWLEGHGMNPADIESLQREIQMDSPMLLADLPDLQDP
compound,measurement,setting,value
O=c1cc(-c2ccccc2)oc2c(O)c(O)ccc12,inhibition,[1],17.3%
same,score,[2],0.23
same,rescue above control,[3],-0.88
same,cytochrome c release ratio,[4],0.65
same,inhibition of aggregation,[5],81.7%
same,glutamate uptake change,[6],0.12%
same,inclusion score,[7],1.5
same,aggregation suppression score,[8],0.00444
same,inhibition,[9],-53.2% (inactive)
same,red/green cell ratio (normalised),[10],0.99 (inactive)
same,normalised cell number,[10]; [20],0.99
same,normalised cell number,[10]; [21],0.98
same,fold change,[11]; [22],1.65 (inactive)
same,fold change,[11]; [23],0.979
same,cell count,[11]; [24],3960
same,cell count,[11]; [25],2390
same,outcome,[12],inactive
same,luciferase signal,[13],32 AU (inactive)
same,z-score,[14],-0.44 (inactive)
CC(=O)N1CCN(c2ccc(OCC3CO[C@](Cn4ccnc4)(c4ccc(Cl)cc4Cl)O3)cc2)CC1 (some centres not stated),inhibition,[1],-4.16%
same,score,[2],0.15
same,rescue above control,[3],0.92
same,cytochrome c release ratio,[4],1.8
same,inhibition of aggregation,[5],88.5%
same,glutamate uptake change,[6],-8.61%
same,aggregation suppression score,[8],0.126
same,parasite load remaining,[15],15.3% (inactive) and 4.75% (inactive)
same,viability,[15],65.5% and 60%
same,inhibition,[9],-8.94% (inactive)
same,red/green cell ratio (normalised),[10],0.9 (inactive)
same,normalised cell number,[10]; [20],0.95
same,normalised cell number,[10]; [21],0.85
same,fold change,[11]; [22],1 (inactive) and 1.02 (inactive) and 0.954 (inactive)
same,fold change,[11]; [23],2.72 and 0.263 and 1.79
same,cell count,[11]; [24],7410 and 7100 and 8230
same,cell count,[11]; [25],7380 and 6960 and 8630
same,z-score,"[16]; MELAS cybrid survival, CellTiter-Glo 48 h, stronger effect = higher value",-0.501 (inactive)
same,z-score,"[16]; Rieske KO mouse fibroblast survival, CellTiter-Glo 72 h",-0.0671
same,z-score,[14],-0.8 (inactive)
COC(=O)[C@H]1[C@H]2C[C@H]3c4[nH]c5ccccc5c4CCN3C[C@H]2CC[C@@H]1O,inhibition,[1],-11.7%
same,score,[2],2.01
same,rescue above control,[3],16.2
same,cytochrome c release ratio,[4],1.18
same,inhibition of aggregation,[5],75.9%
same,glutamate uptake change,[6],41.8%
same,inclusion score,[7],2
same,aggregation suppression score,[8],1.4
same,period change,[17],0.015 h (inactive)
same,parasite load remaining,[15],79.9% (inactive) and 65.8% (inactive)
same,viability,[15],101% and 78.6%
same,inhibition,[18],0% (inactive)
same,fluorescence ratio (interference),[19],1 (inactive)
same,inhibition,[9],-0.247% (inactive)
same,red/green cell ratio (normalised),[10],1.04 (inactive)
same,normalised cell number,[10]; [20],0.93
same,normalised cell number,[10]; [21],0.97
same,fold change,[11]; [22],0.977 (inactive) and 0.857 (inactive)
same,fold change,[11]; [23],0.889 and 1.48
same,cell count,[11]; [24],10000 and 9150
same,cell count,[11]; [25],10300 and 10700
same,outcome,[12],inactive
same,z-score,[14],0.115 (inactive)

# Reference: PubChem BioAssay
